# TDP1 cell CPT – qHTS for Inhibitors of human tyrosyl-DNA phosphodiesterase 1 (TDP1): qHTS in cells in presence of CPT; AID 686979, 2013; chicken DT40 Tdp1-/-;hTDP1 cells + 20 nM CPT, ATP luminescence, 48 h; 420,000 tested, 12% active; Potency, µM (doses to about 46.2 µM), for inactives: at the highest dose activity change, negative = growth inhibition, actives largely listed as inhibitors; also: nearly all actives have a fitted effect of over 55% in size
#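 Cell growth measured by CellTiter-Glo luminescence after a minimum 48 h, 37 C compound exposure with 20 nM CPT in Tdp1-knockout DT40 cells stably expressing hTDP1, seeded 400/well; qHTS titration format.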
# RORg inh – qHTS for inhibitors of ROR gamma transcriptional activity. Drosophila S2 Gal4-RORgamma UAS-luciferase reporter, 20 h. Potency, µM (series often up to 53.6 µM), without a hit: top-dose activity change, negative = inhibition, actives largely listed as inhibitors. AID 2551, 2010. 310,000 tested, 5.4% active; also: nearly all actives have a fitted effect of over 60% in size
# Target sequence (P51450 whole entry, looked up, the tested form may be a part): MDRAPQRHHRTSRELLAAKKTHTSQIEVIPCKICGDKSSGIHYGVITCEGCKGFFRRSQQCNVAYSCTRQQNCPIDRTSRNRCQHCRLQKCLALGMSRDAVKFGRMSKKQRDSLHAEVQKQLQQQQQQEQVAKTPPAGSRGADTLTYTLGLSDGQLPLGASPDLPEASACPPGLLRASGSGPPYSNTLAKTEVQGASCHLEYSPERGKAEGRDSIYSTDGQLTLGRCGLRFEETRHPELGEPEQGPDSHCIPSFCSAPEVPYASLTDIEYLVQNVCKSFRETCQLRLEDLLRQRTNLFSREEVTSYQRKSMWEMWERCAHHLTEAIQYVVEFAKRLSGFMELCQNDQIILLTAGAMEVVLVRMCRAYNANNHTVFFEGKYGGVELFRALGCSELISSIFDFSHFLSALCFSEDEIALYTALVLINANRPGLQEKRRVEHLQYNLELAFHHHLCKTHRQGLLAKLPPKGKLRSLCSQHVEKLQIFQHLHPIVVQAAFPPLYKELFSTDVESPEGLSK
#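 Compounds are pin-transferred onto Drosophila Schneider cells expressing a copper-inducible Gal4–ROR gamma transactivation domain fusion. After 1 hr, copper sulfate is added to 700 uM final; luciferase is read 20 hr later.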
# TDP1 inh – qHTS Assay for Inhibitors of Tyrosyl-DNA Phosphodiesterase (TDP1). Tyrosyl-DNA phosphodiesterase 1 (Homo sapiens), Q9NUW8. recombinant TDP1, AlphaScreen DNA substrate cleavage. Potency, µM (doses to about 130 µM), without a hit: at the highest dose activity change, negative = inhibition, usual class: inhibitors. 350,000 tested, 0.28% active. AID 485290, 2010; also: nearly all actives have a fitted effect of over 40% in size
#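 Steps: enzyme plus compound, 15 min RT; add biotin/phosphotyrosine-FITC oligonucleotide (15 nM final), react 5 min; add donor/acceptor beads (10 ug/ml final), 10 min; read AlphaScreen. Tdp1 at 1 nM final.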
# DT40 TDP1 no CPT – qHTS for Inhibitors of human tyrosyl-DNA phosphodiesterase 1 (TDP1): qHTS in cells in absence of CPT; DT40 Tdp1-/- hTDP1 cells, no CPT, ATP luminescence, 48 h; Potency, µM (series often up to 46.2 µM), for the others: top-dose activity change, negative = growth inhibition, usual class: inhibitors; 420,000 tested, 15% active; AID 686978, 2013; also: nearly all actives have a fitted effect of over 55% in size
#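 Compound effects on proliferation are scored in DT40 Tdp1-/-;hTDP1 cells in the absence of CPT. ATP levels (CellTiter-Glo luminescence) are recorded after a ≥48 hr, 37 °C incubation.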
# VP16 counter – VP16 counterscreen qHTS for inhibitors of ROR gamma transcriptional activity | Drosophila S2 Gal4-VP16 UAS-luciferase, luminescence, 20 h | Potency, µM (titrated, usually from 53.6 µM), without a hit: top-dose activity, negative = inhibition, actives largely listed as inhibitors | 310,000 tested, 3.5% active | AID 2546, 2010;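 also: Gal4-VP16 expression switched on by copper sulfate through the metallothionein promoter; nearly all actives have a fitted effect of over 50% in size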
# Numbers without * were called inactive; ? = inconclusive; nt = no result given; ! = not active in a repeat; [ ] = dose if it differs, or a comment. Rows were chosen to be rich in hits. Some 19% of all compounds tested hit in one or more screens of this group. Calls follow the shape of the dose curve; as a rule, active = well fitted curve in the direction sought with a large enough effect; inconclusive = small, poorly fitted or top-dose-only effect, or another doubt; inactive = no such curve, though single readings can be large; an effect the other way counts as inactive or inconclusive. % is scaled to controls: 0 for no effect and ±100 for the full control effect; potency is read from the fitted curve at half-maximal effect.
SMILES,TDP1 cell CPT,RORg inh,TDP1 inh,DT40 TDP1 no CPT,VP16 counter
COc1ccc(Nc2nc(N)nc(CN3CCN(c4ccc(F)cc4)CC3)n2)cc1,?,-1.2%,6.2%,14.6µM*,0.8%
Cc1ccc(Cl)cc1N1CCN(C(=O)Cn2cnc3nc4c(cc3c2=O)CCCC4)CC1,?,nt,6.5%,?,nt
CCOc1cccc2sc(=NC(=O)c3ccc(S(=O)(=O)N4CCOCC4)cc3)n(C)c12,14.6µM*!,0.7%,1.9%,20.6µM*!,-6.5%
Cc1ccc(C(=O)NNC(=O)C(C)Oc2ccccc2F)cc1S(=O)(=O)N1CCOCC1 (centres undefined),-0.2%,nt,nt,6.3%,nt
CCN(CC)C(=O)c1oc2ccc(S(=O)(=O)N3CC(C)CC(C)C3)cc2c1C (centres undefined),4.11µM*,?,2.2%,9.2µM*,?
CC(O)(c1ccccc1)c1nc(-c2cccc(C(=O)O)c2)cs1 (centres undefined),-21.1%,nt,nt,-10.9%,nt
O=C(c1ccco1)N1CCN(c2ncnc3c2nnn3Cc2ccccc2Cl)CC1,?,?,7.3%,23.1µM*,-1.6%
O=C(NCc1ccco1)c1ccc(-c2ccc3nccn3c2)cc1,23.1µM*,nt,nt,?,nt
Cc1c(NC(=O)c2ccc(Br)o2)cccc1-c1nc2ccccc2o1,25.9µM*,nt,-5.7%[12.3 µM],23.1µM*,nt
CC(C)N1CCN(Cc2ccc(-c3ccccc3)cc2)CC1CCO (centres undefined),2.4%,-26.0%,3.7%,?,-0.9%
O=c1cc(CO)oc2ccccc12,?,nt,2.2%,3.0%,nt
O=C(O)c1ccc(-c2ccc(/C=N/Nc3ccc([N+](=O)[O-])cc3)o2)cc1,?,24.2%,1.3%,-25.6%,1.5%
CCOC(=O)[C@]12CCCC=C1N(Cc1ccc(Cl)cc1Cl)C(=O)[C@H](CC(=O)NCCCOC)C2,?,nt,nt,16.4µM*,nt
CCCC(=O)N(CCN1CCOCC1)c1nc2cc(C)c(C)cc2s1,-13.3%,-7.7%,1.3%,0.8%,2.4%
Cn1c(=O)n(C)c2cc(CN3C(=O)OC(C)(C)C3(C)O)ccc21 (centres undefined),16.7%,?,5.4%,3.7%,-4.3%
Cc1ccccc1C(=O)O/N=C(\N)Cc1cccs1,?,7.94µM*,0.6%,-21.8%,?
COc1ccc(C(c2sc3ncnn3c2O)N2CCN(c3ccccc3F)CC2)cc1OC (centres undefined),11.6µM*,-5.2%,5.2%,20.6µM*,4.7%
CC1CC(C)CN(C(=O)c2cc(S(=O)(=O)N3CCCCC3)ccc2Cl)C1 (centres undefined),16.4µM*,nt,0.5%,14.6µM*,nt
Cc1ccc(N2C(=O)CC(Sc3ncn[nH]3)C2=O)cc1C (centres undefined),4.61µM*,?,-1.0%,5.17µM*,?
COC(=O)c1[nH]c2ccc(Cl)cc2c1NC(=O)c1ccccc1[N+](=O)[O-],0.6%,?,5.5%,-4.9%,?
Cc1cc(C(=O)N2CCN(S(C)(=O)=O)CC2)cs1,15.2%,-33.1%,2.2%,-1.6%,0.5%
NNC(=O)c1sc2cc(C(F)(F)F)cnc2c1-c1cccnc1,32.4%,14.1µM*,nt,-5.4%,?
O=C1CCN(Cc2ccccc2)C=C1C(=O)c1ccccc1,-19.9%,nt,nt,-17.7%,nt
COc1ccc(C(=O)Nc2cc(C(C)=O)c(C)oc2=O)cc1,-9.9%,11.2µM*,-6.9%,?,?
Clc1ccc(OCCOCCN2CCCCC2)c(Br)c1,-3.5%,-5.4%,-5.9%,3.2%,17.0%
SMILES,TDP1 cell CPT,RORg inh,TDP1 inh,DT40 TDP1 no CPT,VP16 counter
O=[N+]([O-])c1ccc(COc2ccc(-c3[nH]ncc3-c3ccc(Cl)cc3)c(O)c2)cc1,?,42.8%,5.6%,23.1µM*,-9.9%
Cc1sc2ncnc(NCCc3ccc(S(N)(=O)=O)cc3)c2c1C,2.91µM*,8.91µM*,5.6%,1.46µM*,2.51µM*
O=C(Nc1nc2ccccc2s1)c1cnccn1,?,3.16µM*,-1.1%,?,5.01µM*
COc1ccccc1N1CCN(Cc2nc(-c3cc(OC)c(OC)c(OC)c3)no2)CC1,23.1µM*,nt,9.0%,18.4µM*,nt
COc1ccccc1NC(=O)CSc1nc2c(oc3ccccc32)c(=O)n1C,?,32.8%,1.3%,?,-7.3%
Cc1ccc(C(=O)CSc2nn3c(=O)c(C(C)(C)C)nnc3s2)cc1,?,-24.0%,4.9%,18.4µM*,6.9%
CN(CCOC(=O)/C=C/c1ccco1)Cc1ccccc1,-27.9%,6.3%,10µM*,?,25.8%
C=CCn1c(-c2cc(OC)c(OC)c(OC)c2)n[nH]c1=S,?,?,2.1%,6.4%,?
N#CC1=C(SCC(=O)c2ccc(Cl)cc2)NC2=C(C(=O)CCC2)C1c1ccco1 (centres undefined),5.17µM*,31.1%,2.2%,5.8µM*,0.8%
Cc1ccccc1C(=O)N1CCC(C(=O)NCc2ccc(Cl)cc2)CC1,?,19.8%,1.4%,?,2.5%
N#CCCn1c(=O)cnc2cnc(N3CCNCC3)nc21,10.8%,-8.8%,nt,-5.6%,-9.9%
COc1ccc2nc(NC(=O)CSc3ccccc3)sc2c1,?,1.58µM*,3.5%,?,-14.3%
Cc1ccc(C(=O)NC(=S)N2CCN(c3ccccc3F)CC2)cc1,-25.2%,0.891µM*,1.3%,-24.5%,2.82µM*
OCc1c(OCc2cccc(F)c2)ccc2ccccc12,?,23.3%,nt,?,?
CCOc1ccc(OCC)c(Nc2nc3ccccc3c3nnc(C)n23)c1,0.6%,nt,5.6%,?,nt
COc1ccc(C2=NOC(Cn3nc(C(=O)NCc4cccc(C(F)(F)F)c4)cc3-c3ccccc3)C2)cc1 (centres undefined),18.4µM*,nt,-1.6%,?,nt
NC(=O)c1ccc(NC(=O)COC(=O)/C=C/c2cn(-c3ccccc3)nc2-c2cccnc2)cc1,-2.6%,-2.5%,4.5%,?,-12.5%
COc1cccc(-c2cc(C(F)(F)F)n3nc(-c4ccc(C)cc4)cc3n2)c1,-22.0%,nt,-1.1%,-15.2%,nt

# Bioassay records: PubChem BioAssay, National Center for Advancing Translational Sciences (NCATS)
